# The full ranking holds about 25,000 sequences; the median of “ln(normalized median fluorescence intensity)” is about 6.7, and the highest 2% start at about 10. What follows is part of a selection rich in the highest values, with near analogues and random picks from the rest.
# System: PfHDP1 homeodomain (GST-tagged)
# Assay: gcPBM binding intensity (ln(normalized median fluorescence intensity)); higher = stronger DNA binding
# Method in brief: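 Plasmodium falciparum DNA-binding domains carrying a GST tag were expressed in E. coli and applied for 1 h, at about 25 μg on average, to an Agilent 4 × 180k array. The array held primer-extended double-stranded 36-bp intergenic genomic probes together with negative controls, and binding took place in 1× PBS with 1% milk, 0.2 mg/ml BSA, 0.5% salmon testes DNA and 0.03% Triton X-100. An Alexa488 anti-GST antibody detected bound protein, and the array was scanned at 488 nm. Binding intensity is taken as the highest Masliner-normalised natural-log median intensity across replicate spots of either probe orientation.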
row,Sequence,gcPBM binding intensity (ln)
1,TTATGGAAAAATATAACACACAATGATTTTTTATAA [CACACA_site1831],6.33
2,TCGTATATGGATTTTGCACACAATTTTAATTTAAAT [CACACA_site4635],10.7
3,TTTTTACGTAAACAAAATAATTATATAATATTATTT [CACACA_negctrl_site1769],6.34
4,AAAAAAAAAAAAAAAAGTACACATCATTTTATGAAA [XGTACX_site1402],6.41
5,ATGATATGCAATTTAGTGCATAACAAAATTGGTATA,10.5
6,TTTCAAAATGTGTAAAATAAAAATAATATCATTACA [TGCATGCA_negctrl_site521],6.42
7,ATTTAATACAAATACACACACAAATATGTACCTATA [CACACA_site7718],7.02
8,ATATATATATATATTACACACTTTTTCTTTTTTTTT [CACACA_site2780],9.01
9,ATGCTTTTGTCATGTGCACACACGTATATATTATAT [CACACA_site4163],11
10,AATATATATATTAGAGTGCACATAATTATTTGCTAA,8.88
11,ACATATGAAAAATATGCATGCAAATATTATTTAACA [TGCATGCA_site802],7.03
12,TATTAATAAATATGTTTACACACGAAAATACATTTT [CACACA_site1012],6.35
13,TAAATTTTAATAAATACACACAAATTTTAATTCTAT [CACACA_site6039],6.27
14,AAACAAGTAATTGTTATTATTATTATATTATTATTA [CACACA_negctrl_site402],6.12
15,TACTTAATTATAAGGACATGCACAAAAGGAATTATT [TGCATGCA_site468],8.01
16,TGTAGACTACATAGTAGTACATAATATATACATATA [XGTACX_site367],6.21
17,ATCTAAATTTTTCCATGTACATATACTTTTATGCAT [XGTACX_site2683],7.08
18,ATTTTATTTTTTAATAGTACTCATTTTTTATGTGAA [XGTACX_site5494],6.48
19,TATTTTGTATTCATTTGTCACATATAATAGATAGGA [TGCATGCA_negctrl_site9],6.82
20,AACAAACACAGACACACACACACACCCAAATGATTA [CACACA_site2431],6.98
21,TGAAATAAATAATGCACACTCTACAGATATACGTAT [CACACA_site5270],10.1
22,TTTTTTTTTTTTTTTGCACACATTTTAATTATTTTT [CACACA_site341],9.27

row,Sequence,gcPBM binding intensity (ln)
1,TATATATAATATTGCACACAAAATTAAAAGTAAATA [CACACA_site19],10.3
2,AAAAAAAAAAAAAAATGTACATATTAAGTATAATTA [XGTACX_site4616],6.23
3,AGTATATACACGTGCGTGCACAGATATTCTTTTTTT [GTGCAC_site9398],9.58
4,AAATATAATATATGCACACATACATACATATATATA [CACACA_site104],10.3
5,AAAAAAAAAATTAATTGTACTAAAAAAATATTATAT [XGTACX_site8903],6.41
6,TTTTTATATTTCAACATATCACAATTTTATATATCT [CACACA_negctrl_site178],6.43
7,AGCATTTTTCATTTTGCACACATGTTTTATGTGTAT [CACACA_site3454],10.5
8,TTACATAATATATGTACACACGCAAATACTTAGAAT [CACACA_site320],6.63
9,AATATAAATAATTATACACACTTAATATATATATAC [CACACA_site5533],6.53
10,TGCATAAATTTATGCACACATAAAAAAAAAAAAAAA [CACACA_site2923],10.4
11,TATTTTTAACAGTGCACACATAACTTAATTATATGT [CACACA_site2194],9.55
12,AATTGTGCATTATATTGTACACGTGTTGTATATATT [XGTACX_site975],10.8
13,TTTTTAAAAATATACACACACAGATATTATATATAT [CACACA_site786],6.94
14,AACATTTTAAAACAGACACACACCAAAAAAAAAAAA [CACACA_site257],6.26
15,ATCTAAAAATTTTACGCACACAAGTAAAAAAAAAAA [CACACA_site2485],7.14
16,ATTCATTTACCAATGGTGCAATATATTTTTATAATG,10.3
17,ATGCATATGTTTATTGCACACACCAAAAAGAAAACA [CACACA_site403],9.25
18,ATCTGTACAGTTTTTGCACACATATAAATAAAAAAA [CACACA_site9198],10.7
19,ATGATATACTTGAGTGTGCACAAACTATTACTTACA,11
20,ATATGTATTTATATATGTTTGATTTTTTTTTTTTTT [TGCATGCA_negctrl_site506],6.23
21,GTTCAATCGGGTGTTACTTCAAACAAGGAACAACAA [TGCATGCA_negctrl_site471],6.16
22,TCCGTATAATTTTGCACACGAATATAAATTTGATAA [CACACA_site136],10.9

row,Sequence,gcPBM binding intensity (ln)
1,CATGCTACATCTTATTGTACTTATCTAATGTTAGTA [XGTACX_site1863],6.75
2,AATTATATAACAAATTGTACGAATGAAAATATTATT [XGTACX_site4237],6.79
3,TTAATTATAAGAAAAAGTACTCATTACATTATAGAA [XGTACX_site678],6.12
4,TTTTTTTTTTTTTTTTGTACTCATATCTACTATCAT [XGTACX_site274],6.44
5,GAAAAGCAGATAAATGTGCACATATATGTTTGTATA,10.8
6,TTATTTTATTTTTGTGCACACTGATAAATTGAAAAG [CACACA_site2949],11.2
7,TTCAAAATAAAAAATTCACACACATATATATATATA [CACACA_site8653],9.22
8,CCCACAGACGGACACACACACACACCGACACATATA [CACACA_site4356],7.01
9,TTTATATTTTTTTTTGCACACTTTAAAAAAATATAT [CACACA_site1146],9.29
10,ATATATATATTAAAGGTGCACAAATAAATATATACA [GTGCAC_site9532],9.88
11,ATAATTATAAAATAAACACACATATATATTTATATG [CACACA_site440],6.29
12,AAAAAAAAAAAGCACACACACATATGAGTATATATA [CACACA_site4683],6.91
13,CATATAGTATAAATTTGTACATAAATATATATATAT [XGTACX_site7477],8.91
14,AATATAATATAATGCACACATAAACAAAAAAAAAAT [CACACA_site1304],10.5
15,TTAAATTACTAATGTGCACACATACTAACGTTTAAA [CACACA_site3573],11
16,ATTGTATGCACGTCTGCACACTTTTTTTTTTTTTTT [CACACA_site2082],11
17,TATATACATATATATACACACATATATATATTTTAT [CACACA_site3788],6.65
18,CATATTTTGTGAAAAAGTACATATATATATATATAT [XGTACX_site6295],9.38
19,AATATAAAATAATGCACACATAAACAAAAAATCAAA [CACACA_site1371],10.4
20,TTTTTTTATATTTTTAGTACACATTGGTATATATAT [XGTACX_site4114],6.77
21,AATAAAAAAATATATTGTACTAATAATTATATGTTT [XGTACX_site2246],6.47

# Reference: the supplement of paper PMC11417369
